Values joined by “and” are separate entries in the source; they are usually repeats but may differ in a detail not shown here. Equal values may be shown once. Hit rate of the full screen: of about 2,300 compounds, about 1,400 (61%) were called active. Roughly 29% stayed inconclusive and do not appear here. Calls come from the whole dose curve; as a rule, active = well fitted inhibition curve with a large enough effect; inconclusive = small, poorly fitted or top-dose-only effect, or effect the other way; inactive = no such curve, though single readings can be large or run the other way. The set was probably picked from earlier hits. Some of the results follow.
experiment: Confirmation screen for delayed death inhibitors of the malarial parasite plastid, 96 hour incubation; note: nearly all actives have a fitted effect of over 60% in size; settings: P. falciparum luciferase growth in erythrocytes; series mostly up to 28.7 µM
Excerpt: The goal of this screen is to discover new antimalarial compounds that act by inhibiting the development of the apicoplast in the malarial parasite Plasmodium falciparum. The biochemical processes that make this organelle essential for erythrocytic stage parasites are not well understood. However, antibiotics, such as azithromycin and tetracycline, which target the apicoplast translational machinery, have a potent antimalarial effect. […] We have developed a cell-based assay that measures parasite growth based on the expression of an integrated copy of a firefly luciferase reporter. To detect small molecules that cause this "delayed death phenotype, erythrocytes infected with the luciferase-expressing parasites were incubated with compounds for either one or two generations, corresponding to 48 and 96 hours, respectively. Compounds that inhibit parasite growth in the second generation, but not the first, should be enriched in antimalarials that target the apicoplast. Growth inhibition is detected by a decrease in luciferase activity. MLPCN Grant: R21 NS059500 Assay Provider: David Fidock and Eric Ekland, Columbia University Keywords: NIH Roadmap, MLPCN, MLI, MLSMR, qHTS, NCGC, qHTS, malaria, luciferase, viability
Four microliters of culture medium (RPMI 1640 with 0.5% w/v Albumax (GIBCO), 24 mM sodium bicarbonate and 10 ug/mL gentamycin) were dispensed by a Multi-drop Combi into white solid 1536-well plates (Grenier) and 23 nL compound was added by a pin tool. Four microliters of infected erythrocytes (2% hematocrit, 0.1% parasitemia final concentration) in culture medium were dispensed and the plates incubated for 96 hours at 37 C in 5% CO2. Two microliters of luciferase detection reagent was added and luminescence was detected by a ViewLux (PerkinElmer) reader
Potency is the fitted concentration of half-maximal effect.

SMILES | Potency
Cc1ccc(C(C)C)c(OCC(=O)N2CCN(Cc3nc4cc([N+](=O)[O-])ccc4n3C)CC2)c1 | inactive
O=C(CN1CC=C(c2ccccc2)CC1)NC(=O)NCc1ccccc1 | inactive
CC(=O)N1CC(=O)Nc2ccc(Cl)cc2C1c1ccccc1 (centres undefined) | inactive
C=C1C(O)[C@@H]2O[C@]3(CC[C@H](/C=C/C(C)[C@@H]4CC(C)=CC5(O[C@H](C[C@@](C)(O)C(=O)O)CCC5O)O4)O3)CC[C@H]2O[C@@H]1C(O)CC(C)[C@H]1OC2(CCCCO2)CCC1C (some centres undefined) | 0.0631 µM (active)
C/C1=C\[C@@H](C)C/C=C/[C@H]2[C@@H]3O[C@]3(C)[C@@H](C)[C@H]3[C@H](Cc4c[nH]c5ccccc45)NC(=O)[C@]32C(=O)/C=C/C(=O)[C@@H]1O | 0.891 µM (active)
CN1C[C@H](C(=O)N[C@]2(C)O[C@@]3(O)[C@@H]4CCCN4C(=O)[C@H](Cc4ccccc4)N3C2=O)C[C@@H]2c3cccc4[nH]cc(c34)C[C@H]21 | 2.24 µM (active)
Cc1ccc(N2C(=O)NC(=O)/C(=C\C=C\c3ccco3)C2=O)cc1 | inactive
CCn1c(=O)oc2cc(NC(=O)CCl)ccc21 | 2 µM (active)
O=C(CCl)Nc1nccs1 | 6.31 µM (active)
COc1cccc(-n2c(CN3CCN(C)CC3)nc3ccc([N+](=O)[O-])cc3c2=O)c1 | 15.8 µM (active)
O=C1NC(=O)N(c2ccccc2)C(=O)/C1=C/C=C/c1ccco1 | inactive
Cc1ccc(-c2nc(NC(=O)c3ccc(S(=O)(=O)N(CCC#N)CCC#N)cc3)sc2-c2ccccc2)cc1 | 11.2 µM (active)
CCOc1cc2c(cc1OCC)-n1cccc1C(c1ccccc1F)NC2 (centres undefined) | 5.01 µM (active)
C[C@H]1C[C@@H](C)C(=O)[C@@H]([C@H](O)CC2CC(=O)NC(=O)C2)C1 | 0.0316 µM (active)
C=CCn1c(O)c(N=Nc2c(C)n(C)n(-c3ccccc3)c2=O)c(=O)[nH]c1=S | 6.31 µM (active)
CC[n+]1c(-c2ccccc2)c2cc(N)ccc2c2ccc(N)cc21 | 0.0282 µM (active)
CC12CC[C@H]3[C@@H](CCC4(O)C[C@H](O)CCC34/C=N/NC(=O)c3ccccc3F)C1(O)CCC2C1=CC(=O)OC1 (some centres undefined) | inactive
CN1CCc2cc3c(c4c2C1Cc1ccccc1-4)OCO3 (centres undefined) | 0.562 µM (active)
CC[C@H]1CN2CCc3cc(OC)c(OC)cc3C2C[C@@H]1C[C@H]1NCCc2cc(OC)c(OC)cc21 (some centres undefined) | 0.0501 µM (active)
C[C@@H]1CC[C@H]2[C@@H](C)C(=O)O[C@@H]3O[C@@]4(C)CC[C@@H]1[C@]32OO4 | 0.0398 µM (active)

SMILES | Potency
C[C@@H]1C[C@@H]2O[C@H]2/C=C\C=C\C(=O)Cc2c(Cl)c(O)cc(O)c2C(=O)O1 | 7.08 µM (active)
COC(=O)c1nc(-c2ccc3c(n2)C(=O)C(N)=C(OC)C3=O)c(N)c(-c2ccc(OC)c(OC)c2O)c1C | 0.251 µM (active)
Oc1ccc(-[n+]2c(-c3ccccc3)cc(-c3ccccc3)cc2-c2ccccc2)cc1 | 0.0794 µM (active)
CCCNS(=O)(=O)c1ccc(OCC(=O)N2CCN(Cc3ccc4c(c3)OCO4)CC2)c(C)c1 | 11.2 µM (active)
CN1C2CCC1/C(=C/c1ccccn1)C(=O)/C2=C\c1ccccn1 | 0.158 µM (active)
Cn1c(=O)oc2cc(NC(=O)CCl)ccc21 | 0.794 µM (active)
CC[C@H]1CN2CCc3cc(OC)c(OC)cc3[C@@H]2C[C@@H]1C[C@H]1NCCc2cc(OC)c(OC)cc21 | 0.224 µM (active)
CC[C@H]1CN2CCc3cc(OC)c(OC)cc3[C@H]2C[C@@H]1C[C@@H]1NCCc2cc(OC)c(OC)cc21 | 0.501 µM (active)
Cn1c(O)c(C=NC2C(=O)C3(C)CCC2C3(C)C)c(=O)n(C)c1=O (centres undefined) | inactive
C[n+]1c2cc(N)ccc2cc2ccc(N)cc21 | 0.562 µM (active)
O=C(/C=C/c1cccs1)c1cc(Cl)ccc1OC(=O)N1CCOCC1 | 11.2 µM (active)
Cc1cc2ccccn2c1C(C[N+](=O)[O-])c1c(F)cccc1Cl (centres undefined) | 12.6 µM (active)
O=[N+]([O-])c1cccc2c([As](=O)(O)O)cccc12 | 1.12 µM (active)
CCOP(=O)(OCC)C(O)c1ccc(OC)cc1OC (centres undefined) | inactive
C[C@@H]1C[C@@H]([C@H](O)CC2CC(=O)NC(=O)C2)C(=O)[C@@H](C)C1 | 0.794 µM (active)
CCN(CC)Cc1cc(Nc2ccnc3cc(Cl)ccc23)ccc1O | 89.1 nM (active) and 22.4 nM (active)
C=C[C@H]1CN2CC[C@H]1C[C@@H]2[C@@H](O)c1ccnc2ccccc12 | 0.199 µM (active)
COC(=O)C1=C(c2ccccc2OCc2ccccc2)C[C@@H]2CC[C@H]1N2C(=O)NCCOc1ccc(OC)cc1 | 12.6 µM (active)
O=C1/C(=C/c2ccccc2)C[C@@]2(O)[C@H]3Cc4ccc(O)c5c4[C@@]2(CCN3CC2CC2)C1O5 (some centres undefined) | 5.01 µM (active)
Fc1ccc(C[n+]2c(-c3ccccc3)cc(-c3ccccc3)cc2-c2ccccc2)cc1 | 2 µM (active)

SMILES | Potency
CC1=CC2/C=C(\C)CCC(O)C(O)/C=C/C(=O)C23C(=O)NC(CC(C)C)C3C1C (centres undefined) | 12.6 µM (active)
COc1cc(C(=O)N/N=C/C23CC[C@@H](O)CC2(O)CC[C@@H]2[C@@H]3CCC3(C)C(C4=CC(=O)OC4)CCC23O)ccc1O (some centres undefined) | inactive
COc1ccc(-n2c(C)cc(C(=O)C[N+]34CCN(CC3)CC4)c2C)cc1 | 12.6 µM (active)
C[n+]1c(-c2ccccc2)cc(-c2ccc(Cl)cc2)cc1-c1ccccc1 | 0.891 µM (active)
CN(C)c1ccc(C(=O)N/N=C/C23CC[C@@H](O)CC2(O)CC[C@@H]2[C@@H]3CCC3(C)C(C4=CC(=O)OC4)CCC23O)cc1 (some centres undefined) | 12.6 µM (active)
O=C(NC1CC2CCCC(C1)N2)c1ccccc1 (centres undefined) | 5.01 µM (active)
C[C@@H]1CC2(CCCC[N+]2(C)C)C[C@H]1C | 14.1 µM (active)
C=C1C(=O)O[C@@H]2C[C@@H](C)[C@@H]3C=CC(=O)[C@@]3(C)[C@@H](OC(=O)CC(=O)O[C@H]3[C@@H]4C(=C)C(=O)O[C@@H]4C[C@@H](C)[C@@H]4C=CC(=O)[C@]43C)[C@H]12 | 0.0282 µM (active)
O=c1oc2ccccc2c(O)c1[C@H]1c2ccc(O)cc2Oc2c1c(=O)oc1ccccc21 | inactive
C=C1C(=O)O[C@@H]2C[C@@H](C)[C@@H]3C=CC(=O)[C@@]3(C)[C@@H](O)[C@H]12 | 2 µM (active)
COc1ccc(-c2cc(-c3ccccc3)[n+](C)c(-c3ccccc3)c2)cc1 | 2 µM (active)
CC(C)c1ccc(N2C(=O)NC(=O)/C(=C\C=C\c3ccco3)C2=O)cc1 | inactive
CC(C)CCOP(N)(=O)Oc1ccccc1 (centres undefined) | 3.98 µM (active)
COc1ccc(Cn2c(N)c(C(=O)NCc3ccco3)c3nc4ccccc4nc32)cc1 | 3.98 µM (active)
C[C@@H]1CC[C@H]2[C@@H](C)C(=O)O[C@@H]3OC4(C)CC[C@@H]1C32OO4 (some centres undefined) | 0.0398 µM (active)
C[C@@H]1O[C@@H](O[C@H]2C[C@@H](O)[C@]3(CO)[C@@H]4C(CC[C@]3(O)C2)[C@@]2(O)CC[C@H](C3COC(=O)C3)[C@@]2(C)C[C@H]4O)[C@H](O)[C@H](O)[C@H]1O (some centres undefined) | inactive
CC(C)(C)C(=O)C(Oc1ccc(Cl)cc1)n1ccnc1 (centres undefined) | 14.1 µM (active)
CCC(C(=O)N1CCC2(CC1)OCCO2)n1c2ccccc2c2nc(=O)cc(C)n21 (centres undefined) | 11.2 µM (active)
CC(C)c1oc(=O)cc2c1[C@@H](O)[C@H]1OC(=O)[C@@]3(C)CC[C@@H](O)[C@@]2(C)C13 (some centres undefined) | 7.94 µM (active)

From PubChem BioAssay AID504848 (National Center for Advancing Translational Sciences (NCATS), 2011)
